Screening results: PubChem BioAssay, National Center for Advancing Translational Sciences (NCATS)
FMDV FLuc – FMDV antiviral activity by firefly signal. FMDV antiviral cell assay, firefly luciferase signal. Potency, µM (doses to about 57.5 µM), for the others: at the top dose activity change, negative = inhibition, most hits filed as inhibitors. 120,000 compounds, 0.23% hits; note: nearly all actives have a fitted effect of over 60% in size
FMDV Renilla – antivirals against foot and mouth disease virus replicon; Potency, µM (top dose mostly 57.5 µM), for the others: at the top dose activity change, negative = inhibition, usual class: inhibitors; 120,000 compounds, 0.32% hits; AID 1745857; FMDV replicon cells, Renilla luciferase signal; note: nearly all actives have a fitted effect of over 55% in size
Starred values were filed as active, the others as inactive; ? = inconclusive; [ ] = another dose, or the depositor's remark. An excerpt weighted towards active compounds, which were near 0.51% of everything screened. Calls come from the whole dose curve. % is set by controls: 0 for no effect and ±100 for the full control effect; potency is the fitted concentration of half-maximal effect.

SMILES | FMDV FLuc | FMDV Renilla
CN(C)c1ccc(C(=O)Nc2ccccc2-c2ccccc2)cc1 | -5% | -1%
CCCc1c(C(=O)OCC)[nH]c2c1C(=O)CC(c1ccc(CC)cc1)C2 (stereo not drawn) | 20% | 12%
Cc1ccc(CNS(=O)(=O)c2ccc(-c3cnc(C4CC4)o3)cc2)cc1 | -18% | 18%
Cc1ccc(OCC(=O)NCc2nncn2C)c(C)c1 | 26% | -1%
O=C(/C=C/N1CCC(Cc2ccccc2)CC1)C(F)(F)F | -16% | ?
COc1ccc(NC(=O)c2ccccc2Cl)c2cccnc12 | 14% | -13%
Cc1ccccc1-c1nnn(Cc2cc(=O)n3ccsc3n2)n1 | 30% | 21%
C(#CCN1CCN(CC#CCOCCOCc2ccccc2)CC1)COCCOCc1ccccc1 | 4.5µM* | 5µM*
Cc1ccc(NS(=O)(=O)c2ccc(-c3cnc(C4CC4)o3)cc2)cc1F | -26% | 135%
COc1ccccc1N1CCN(C(=O)C2CCCN(S(=O)(=O)c3ccc4c(c3)CCCN4C(C)=O)C2)CC1 (stereo not drawn) | ? | 25µM*
N#Cc1ccc(CN2CCN(C(=O)c3ccc(Cn4nnc5ccccc54)cc3)CC2)cc1 | 6.3µM* | 5µM*
CC(=O)c1[nH]c(C)c(C(=O)NCc2ccc(Cl)cc2)c1C | 11µM* | ?
CN1CCN(CN2C(=O)C(O)(CC(=O)c3ccccn3)c3ccccc32)CC1 (stereo not drawn) | 9% | -1%
COc1ccc(CNC(C)C)c2ccccc12 | -20% | -28%
Cn1c(=O)c2c(nc(Oc3ccccc3F)n2Cc2ccccc2F)n(C)c1=O | 20% | 12%
CCNc1cc(C)nc(Nc2ccc(NC(=O)c3ccccc3F)cc2)n1 | ? | 28µM*
Cc1cc2ccccc2n1-c1ccc(C(=O)N2CCC(C(=O)NCc3ccc(Cl)cc3)CC2)s1 | 25µM* | ?
Cc1cc(N2CCCC2)nc(Nc2ccc(NC(=O)c3c(F)cccc3F)cc2)n1 | 24% | 5%
N#CCCNC(=O)CN1CCCC(c2nc3ccccc3o2)C1 (stereo not drawn) | -1% | -6%
COC(=O)[C@H](CC(C)C)NC(=O)Nc1ccc2oc(-c3cccnc3)nc2c1 | 64% | 4%
Fc1cccc(-c2nc(COc3ccccc3F)co2)c1 | 160% | 10%
CCCn1c(=O)n(CC(=O)N(C)CC(=O)Nc2ccccc2Br)c2ccccc21 | 35% | 79%
COc1ccc(-c2csc3ncnc(N4CCN(Cc5ccccc5)CC4)c23)cc1 | 15% | -7%
CSc1ncc(Cl)c(C(=O)N(Cc2ccc(C)cc2)C2CCS(=O)(=O)C2)n1 (stereo not drawn) | -14% | 19%
CCOC(=O)N1CCN(c2ncc3c(n2)CC(c2ccc(OC)c(OC)c2)CC3=O)CC1 (stereo not drawn) | -2% | -5%
SMILES | FMDV FLuc | FMDV Renilla
CCn1c(COc2ccccc2Cl)nnc1SCc1cc(=O)c2cc(C(N)=O)ccc2[nH]1 | -6% | -1%
Cn1c(=O)c2c(ncn2Cc2ccc(Cl)c(Cl)c2)n(C)c1=O | -28% | ?
COc1ccc(Nc2nc3ccccc3nc2NS(=O)(=O)c2ccc(Cl)s2)c(OC)c1 | 7% | 18%
Cc1cc(C)c(C(=O)CSc2nnnn2C)c(C)c1 | 20% | 6%
O=C(CN1CCN(c2ccc(C(F)(F)F)cn2)CC1)NC1CCCCC1 | 28µM* | ?
CCC(C(=O)Nc1sc2c(c1C#N)CCCC2)n1cnc2c1c(=O)n(C)c(=O)n2C (stereo not drawn) | -10% | 0%
O=c1oc2ccc(Br)cc2cc1S(=O)(=O)c1ccccc1F | -10% | -9%
CCc1c(C)sc(NC(=O)CCc2ccccc2)c1C#N | 83% | 0%
O=C(Nc1ccc(F)cc1F)c1ccc(S(=O)(=O)C2CCS(=O)(=O)C2)cc1 (stereo not drawn) | 1% | -10%
Nc1nccnc1C(=O)NCc1ccnc(Oc2ccc(F)cc2)c1 | ? | 13µM*
COc1ccc(C(=O)Nc2ccc3oc(-c4ccncc4)nc3c2)cc1OC | 0% | -5%
Cc1cc(NCc2ccccc2Cl)n2cnnc2n1 | ? | 16µM*
CN(Cc1ccc2ccccc2c1)C(=O)CN(C)c1ncnc2nc[nH]c12 | 32µM* | ?
COc1ccc(CNC(=O)c2nccnc2N)cc1 | 28% | -19%
CCN1CCc2nc3sc(C(=O)Nc4cccc(Cl)c4C)c(N)c3cc2C1 | 13µM* | 7.1µM*
COc1ccc(F)cc1C(=O)/C=C/c1ccc(C#N)cc1 | 0% | 0%
O=S(=O)(Nc1cccc(C(F)(F)F)c1)c1ccc(-c2cnc(C3CC3)o2)cc1 | ? | -90%
CC(C)NS(=O)(=O)c1ccc(Cl)c(C(=O)NCc2ccc(-c3nc4ccccc4s3)o2)c1 | ? | 14µM*
Cc1cc(C)cc(NC(=O)Cn2c(=O)oc3cc(S(=O)(=O)N4CCCC4)ccc32)c1 | 0% | -1%
COc1ccc(/C=C\c2onc(C)c2S(=O)(=O)N2CCC(C(=O)Nc3ccc(F)cc3F)CC2)cc1 | 32µM* | 28µM*
CCCCN=C(N)N=C(N)N | -8%[11.5 µM] | -1%
O=C(/C=C/c1ccc(Cl)c(Cl)c1)c1ccccc1OC(F)F | 28% | 39%
COc1cc(CNC(=O)c2ccc3nc(CCc4ccccc4)oc3c2)cc(OC)c1OC | -24% | 15%
COc1ccccc1OCCn1cc(C(C)=O)c2ccccc21 | ? | 16µM*
O=C(OCc1nc2ccccc2o1)c1cccc(S(=O)(=O)N2CCCCCC2)c1 | 25% | 0%
SMILES | FMDV FLuc | FMDV Renilla
NC(=O)c1ccccc1NC(=O)c1cc2ccccc2oc1=O | 172% | 21%
CC(C)C(C)NC(=O)COc1ccc(-n2cnnn2)cc1 (stereo not drawn) | 14% | 5%
Cc1cc(C(=O)Cn2c(Cl)nc3c2c(=O)n(C)c(=O)n3C)c(C)n1CCc1ccccc1 | 28µM* | 7.9µM*
CCOc1cc(C2CC(=O)Nc3c(-c4ccc(OC)cc4)csc32)ccc1OCC(N)=O (stereo not drawn) | 13µM* | 8.9µM*
Nc1nc(SCC(=O)NCc2ccccc2Cl)n[nH]1 | 0% | -6%
Cc1ccc(NC(=O)c2ccc(CSc3ccc(Cl)cc3)cc2)cc1C | 36% | 4%
O=C(Cc1noc(C(=O)NCc2ccccn2)n1)Nc1cccc2ncccc12 | 1% | -10%
COc1ccccc1CC(=O)N1CCN(c2nc(-c3ccc(Cl)cc3)no2)CC1 | ? | 7.1µM*
CCOC(=O)c1[nH]c(C)c(C(=O)NCc2ccc(F)cc2)c1C | -17% | -5%
CCn1c(CCc2cccc(NC(=O)c3ccc(C#N)cc3)c2)nc2ccccc21 | 14µM* | 11µM*
CCn1cc(C(=O)Cn2c(C)nc3ccccc32)c2ccccc21 | ? | 8.9µM*
CCCn1nc(C(=O)NCCOc2cccc(C)c2)c2ccccc2c1=O | 17% | 15%
Cc1ccc([N+](=O)[O-])[c]2c1[O][Hg]2 | 2.8µM* | ?
O=C(Nc1cccnc1)C1=C(c2ccccc2)S(=O)(=O)CCO1 | ? | 25µM*
Cn1c(=O)c2c(nc(NCc3ccccc3)n2Cc2ccccc2)n(C)c1=O | -19% | -18%
O=C(Nc1ccc2nc(SCc3cccc4ccccc34)sc2c1)c1ccc(Cl)cc1 | 23% | 14%
